Bioassay records: PubChem BioAssay, NMMLSC
RGS8-Gao reg – human RGS8-Galphao interaction regulation. response (percent of control binding), % at 10 µM. multiplexed bead flow cytometry, RGS8-Galphao binding; actives lie on both sides. 220,000 compounds, 0.34% hits; in the data active = response below about 60% or above about 140%; inactive = in between;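 also: Galphao activated as the GDP aluminium fluoride complex binding bead-coupled RGS8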
Target sequence (P09471 whole entry, looked up): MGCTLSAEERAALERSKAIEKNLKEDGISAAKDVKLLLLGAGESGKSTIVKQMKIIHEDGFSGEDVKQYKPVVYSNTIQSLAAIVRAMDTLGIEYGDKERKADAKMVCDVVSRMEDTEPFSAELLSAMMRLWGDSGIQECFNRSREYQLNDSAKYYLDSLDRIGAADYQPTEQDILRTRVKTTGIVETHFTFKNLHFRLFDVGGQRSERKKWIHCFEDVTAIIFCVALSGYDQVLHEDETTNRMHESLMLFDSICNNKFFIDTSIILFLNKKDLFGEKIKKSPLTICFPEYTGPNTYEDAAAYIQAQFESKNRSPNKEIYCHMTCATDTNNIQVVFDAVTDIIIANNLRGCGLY
RGS4-Gao reg – human RGS4-Galphao interaction regulation | P09471 | Multiplexed bead flow cytometry, RGS4-Galphao binding; actives lie on both sides | binding response (% of control), % at 10 µM | 220,000 compounds, 0.33% hits | AID 1415; in the data active = binding response below about 49% or above about 150%; inactive = in between;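 also: fluorescent Galphao activated with aluminum fluoride binding bead-coupled RGS4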
RGS7-Gao reg – human RGS7-Galphao interaction regulation; Multiplexed bead flow cytometry, RGS7-Galphao binding; actives lie on both sides; binding response (% of control), % at 10 µM; 220,000 compounds, 0.35% hits; P09471; in the data active = binding response below about 49% or above about 150%; inconclusive = no clear call, values can overlap the other calls; inactive = in between;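 also: fluorescent Galphao held in activated GDP-AlF4 state binding bead-coupled RGS7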
GSH bead fluor – compound fluoresces at 488/530 nm on GSH beads; GSH beads flow cytometry, compound fluorescence 488/530 nm; stronger effect = higher value; fluorescence (KMESF) at 10 µM; 190,000 compounds, 0.25% hits; AID 1776; in the data active = fluorescence above about 89;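 also: glutathione beads carrying GST-tagged Bcl family fusion proteins plus one bare bead set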
RGS16-Gao HTS – regulators of human RGS16-Galphao interaction; binding response (% of control), % at 10 µM; bead-based flow cytometry RGS16-Galphao binding, fluorescence; actives lie on both sides; 220,000 compounds, 0.38% hits; O15492+P09471; AID 1441; call rule not given here;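 also: Galphao activated by GDP with aluminum fluoride before binding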
Target sequence (O15492 whole entry, looked up): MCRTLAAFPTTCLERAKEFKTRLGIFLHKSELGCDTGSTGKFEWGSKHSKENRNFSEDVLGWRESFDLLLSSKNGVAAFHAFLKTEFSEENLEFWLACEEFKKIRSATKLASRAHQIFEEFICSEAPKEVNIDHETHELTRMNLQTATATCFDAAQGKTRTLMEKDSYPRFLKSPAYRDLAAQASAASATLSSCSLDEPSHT
Target sequence (P09471 whole entry, looked up): as the sequence (P09471 whole entry, looked up) above
Avidin fluor – avidin bead compound fluorescence profile | Avidin beads, compound fluorescence 488/530 nm, flow cytometry; stronger effect = higher value | 220,000 compounds, 0.38% hits | AID 1775 | fluorescence (KMESF) at 10 µM; in the data active = fluorescence above about 47
Each line names hits and unclear results; the compound was inactive in the other large screens; [ ] = another dose, or the depositor's remark. A selection: hits, their analogues and other compounds. The true share with any hit is near 1.2%.

Cc1cc(N2CCOCC2)c2c(N)c(C)cc(C)c2n1	Avidin fluor 61
Cc1cc2oc(=O)cc(Cn3ccnc3)c2cc1C	GSH bead fluor 273
O=C(Cn1cnc2ccccc2c1=O)N1CCc2ccccc2C1	none
CCOC(=O)N1CCN(Cc2cc(=O)oc3ccc(Cl)cc23)CC1	GSH bead fluor 267
Cc1cccc(C(=O)NCC(=O)OCC(=O)N2CCc3ccccc32)c1	RGS7-Gao reg inconclusive
CN1CCN(Cc2oc(CO)cc(=O)c2O)CC1	none
Cc1nnc(N(Cc2ccco2)C(=O)c2ccc(C#N)cc2)s1	GSH bead fluor 110
CC(=O)Nc1ccc(OCC(O)Cn2nc(C)c(C(C)=O)c2C)cc1 (configuration not stated)	Avidin fluor 73
CCOc1c(Cl)cc(C(=O)Nc2cccc(C(=O)O)c2)cc1Cl	none
COc1ccc2ccccc2c1CN1CCCC(CO)C1 (configuration not stated)	Avidin fluor 57
CCNc1ccc(C(=O)NN=C2CCCC2)cc1[N+](=O)[O-]	none
NC(=O)COC(=O)c1cc(Cl)cc(Cl)c1N	none
CCOc1ccc(NC(=S)N(CCOC)C(C)c2ccco2)cc1 (configuration not stated)	RGS7-Gao reg inconclusive (no result: GSH bead fluor)
O=C(NCC(c1ccco1)N1CCCCC1)c1ccc2c(c1)S(=O)(=O)c1ccccc1C2=O (configuration not stated)	none
CC(C)(C)c1ccc(C(=O)CC(=O)c2cc(Cl)ccc2O)cc1	GSH bead fluor 245
CCOC(=O)CSc1nc2c(c(=O)n(C)c(=O)n2C)n1CCCc1ccccc1	GSH bead fluor 269
CNC(=O)n1cc(C)c(-c2cccs2)n1	RGS7-Gao reg inconclusive (no result: GSH bead fluor)
Cc1ccc(-n2nc(C)c(/C=N/n3c(C)n[nH]c3=S)c2Cl)cc1	none
CCOC(=S)NC(=O)c1sc2ccccc2c1Cl	none
Cc1ccc(-c2nnc(SCC(=O)N3CCCC3)o2)cc1	GSH bead fluor 259
Cn1c(=O)c2c(nc(N3CCc4ccccc4C3)n2Cc2ccccc2F)n(C)c1=O	none
N#Cc1cc(-c2ccc(Cl)cc2)cnc1Sc1ccccc1	RGS8-Gao reg 12.2, RGS4-Gao reg 21.1, RGS7-Gao reg 14.8, RGS16-Gao HTS 1.3
COC(=O)CNC(c1ccccc1)c1cc(Cl)ccc1NC(=O)c1cccc(Cl)c1 (configuration not stated)	none
NCCSc1c(-c2ccc(Cl)cc2)[nH]c2ccccc12	RGS7-Gao reg inconclusive (no result: GSH bead fluor)
CNS(=O)(=O)c1ccc(C)cc1	none
COCCSc1ccccc1C(=O)N1CCCC(C)C1 (configuration not stated)	RGS7-Gao reg inconclusive
CCOC(=O)C1CCCN(C(=O)/C=C/c2ccc(Cl)cc2)C1 (configuration not stated)	none
CC(NC(=O)c1ccc2nc[nH]c2c1)c1ccccc1 (configuration not stated)	none
Fc1ccc2c(Cl)c(-c3nnc(-c4cccs4)o3)sc2c1	GSH bead fluor 255
Cc1cccc(-c2nc(CSCC(=O)NCCCN3CCOCC3)c(C)o2)c1	none
COC(=O)CSc1nc(-c2ccccc2)c2c(c1C#N)CCCC2	GSH bead fluor 260
CCOC(=O)CSc1nc2cc3c(cc2cc1C)OCO3	Avidin fluor 72
O=C(CCn1cnnn1)Nc1ccccc1	none
CCc1ccc(C(=O)COC(=O)CNC(=O)c2cccs2)cc1	Avidin fluor 78
Cc1c(N=Cc2ccc[nH]2)c(=O)n(-c2ccccc2)n1C	Avidin fluor 56
O=C(Cn1cnc2ccccc21)OCC(=O)N1CCc2ccccc2C1	Avidin fluor 52
CCCCCOC(=O)CSc1n[nH]c(=O)[nH]c1=O	GSH bead fluor 273
Cc1ccc(Nc2nc(N)c([N+](=O)[O-])c(NCc3ccccc3)n2)cc1	RGS7-Gao reg inconclusive (no result: GSH bead fluor)
CCc1c(C)sc(NC(=O)C2CCCO2)c1C#N (configuration not stated)	GSH bead fluor 139
Cc1cc(Nc2ncc(Cl)cc2Cl)n(-c2ccccn2)n1	GSH bead fluor 268
Cc1cc(C)c(S(=O)(=O)Nc2cccc(S(=O)(=O)NC3=NCCC3)c2)c(C)c1	none
CC(=O)c1ccc(NC(=O)c2ccc(C)c(Br)c2)cc1	none
Cc1ccc(S(=O)(=O)c2c(C)nn(C(C)(C)C)c2OC(=O)CC(C)C)cc1	RGS7-Gao reg inconclusive
CCCC(=O)NC(=S)c1c(C)n(C)n(-c2ccccc2)c1=O	RGS7-Gao reg inconclusive
COc1ccc(C(=O)NCC(=O)N/N=C(C)\C=C\c2ccccc2)cc1OC	none
CCOc1ccccc1OCC(=O)Nc1nnc(C)s1	Avidin fluor 117
CCOC(=O)c1[nH]c2ccccc2c1NC(=O)CCN1CCN(C(=O)OCC)CC1	Avidin fluor 132
COC(=O)CCNS(=O)(=O)c1ccc2ccccc2c1	Avidin fluor 66
Cc1cccc(-c2nc3ccccc3c(=O)n2NC(=O)c2ccc([N+](=O)[O-])c(C)c2)c1	Avidin fluor 73
COc1ccc(C(O)c2coc3ccc(O)c(CN(C)C)c23)cc1 (configuration not stated)	Avidin fluor 83
CCc1ccc(OCc2nnc(SCCN3CCOCC3)n2C)cc1	GSH bead fluor 260
Oc1ccc(C=Nc2cccc3ncccc23)c(O)c1	none
Cc1ccc(/C=C2\SC(N3CCN(C(c4ccccc4)c4ccccc4)CC3)=NC2=O)o1	none
Cc1ccc(-n2c(C)nn(Cc3ccc([N+](=O)[O-])cc3)c2=O)cc1	RGS7-Gao reg inconclusive
CCCSC1=N/C(=C\c2ccc3c(c2)OCO3)C(=O)S1	Avidin fluor 60
CCOC(=O)C1=C(N)OC2=C(C(=O)CCC2)C1c1ccccc1OC (configuration not stated)	none
CCOC(=O)C1=C(C)OC(N)=C(C(=O)OCC)C1c1cccnc1 (configuration not stated)	none
NC(N)=Nc1nc2ccccc2o1	RGS7-Gao reg inconclusive (no result: GSH bead fluor)
O=C(CN1CCOCC1)N1CCN(S(=O)(=O)c2ccccc2)C1c1ccccc1 (configuration not stated)	Avidin fluor 59
CN(C)CCCNC(=O)c1cc(S(=O)(=O)N2CCOCC2)ccc1F	RGS8-Gao reg 142[activator], RGS4-Gao reg 166[activator]
CC(C)S(=O)(=O)c1cnc(N2CCOCC2)nc1N	RGS7-Gao reg inconclusive (no result: GSH bead fluor)
